Measurements from PubChem BioAssay (NCI).
About 83,000 compounds went through this panel and 20% of them were active in at least one assay; those are over-represented in the sample as a whole.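 Growth was measured after 48 h exposure to one concentration of compound in 96-well plates. Values under 10 count as active.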 The source made the active and inactive calls.

Tested on: MDA-MB-468 breast
Experiment: NCI-60 one-dose screen, 48 h (100 = growth as untreated, 0 = no growth, -100 = all killed)
Conditions: 10 µM unless noted

Question: With `C/C(=C(\c1ccc(O)cc1)c1ccc(OCCN2CCCCCC2)cc1)c1ccc(Cl)cc1` as the molecule, how does the growth read?
Answer: Its growth is -88% (active).

Question: With `O=C(NC1CC(F)C1)c1cc2cccnc2n1-c1ccc(Cl)c(Cl)c1` (centres undefined) as the molecule, how does the growth read?
Answer: The growth was 101% (inactive).

Question: Which growth does the source give for `O=S(=O)(Nc1ccc(Cl)cc1)c1ccc(-c2cnc(C3CC3)o2)cc1` here?
Answer: The growth was -27.7% (active).

Question: With `COc1cc(NC(C)CCCNC(=O)CCC(=O)NCCCNCCCCCCCCCCNCCCNC(=O)CCC(=O)NCCCC(C)Nc2cc(OC)cc3cccnc23)c2ncccc2c1` (centres undefined) as the molecule, how does the growth read?
Answer: Its growth is -0.701% [8 µM] (active).

Question: How did the growth turn out when `CCCCCCCCn1ccc2cc(NC(=O)Cn3cc(CN4CCCCCC4)nn3)ccc21` was run?
Answer: The growth was -67.2% (active).

Question: `Oc1ccc(Nc2ccc3ccccc3c2)cc1` was tested. Which growth did it give?
Answer: Its growth is 30.5% (inactive).

Question: Which growth does the source give for `OCCN1CCN(c2cc(-c3cccc(OC(F)(F)F)c3)nc3ccc(N4CCCC4)cc23)CC1` here?
Answer: Its growth is 16.6% (inactive).

Question: `Brc1ccc(-n2cc(-c3nn[nH]n3)c(-c3cccs3)n2)cc1` was tested. Which growth did it give?
Answer: The growth was 92.4% (inactive).

Question: For `COc1ccc(-c2nc(Nc3nc4ccccc4[nH]3)nc(N)c2C#N)cc1`, which growth is on record?
Answer: The growth was 121% (inactive).

Question: Which growth does the source give for `CCCn1cnc2c(c1=N)C(c1ccc(OC)cc1)c1sc3c(CC)cccc3c1O2` (centres undefined) here?
Answer: The growth was 39.4% (inactive).

Question: `Oc1ccc2ccccc2c1N=Nc1ccccn1` was tested. Which growth did it give?
Answer: The growth was -28.6% (active).

Question: Which growth does the source give for `S=C(c1cccs1)N1CCN(c2cccc(Cl)c2)CC1` here?
Answer: Its growth is 85.8% (inactive).

Question: `N#Cc1ccc(N2Cc3ccccc3OC3=C2C(=O)c2c(O)ccc(O)c2C3=O)cc1` was tested. Which growth did it give?
Answer: Its growth is -18.8% (active).

Question: Which growth does the source give for `COc1ccc(-c2nc(SCCC(C)C)nc(N/N=C\c3ccccc3O)c2C#N)cc1` here?
Answer: Its growth is 88.6% (inactive).

Question: How did the growth turn out when `O=C(O)CCNC1CCCCC1` was run?
Answer: The growth was 93.1% (inactive).

Question: `NC(=O)N1CCOCC1` was tested. Which growth did it give?
Answer: Its growth is 111% (inactive).

Question: With `c1ccc([P+](CCCc2n(Cc3ccc4ccccc4c3)c3ccccc3[n+]2Cc2ccc3ccccc3c2)(c2ccccc2)c2ccccc2)cc1` as the molecule, how does the growth read?
Answer: Its growth is 34.5% (inactive).

Question: `CCNC(=O)c1[nH]cc(-c2ccccc2)c1-c1cc(OC)c2c(c1OC)OCO2` was tested. Which growth did it give?
Answer: The growth was 104% (inactive).

Question: Which growth does the source give for `COc1ccc2[nH]c(=O)c(CNc3ccc(Nc4nccc(-c5ccc(Cl)cc5)n4)cc3)cc2c1` here?
Answer: The growth was 88% (inactive).

Question: `O=c1cc2oc3cc(O)c(O)cc3c(-c3ccccc3O)c-2cc1O` was tested. Which growth did it give?
Answer: Its growth is 93.9% (inactive).

Question: For `Ic1cccs1`, which growth is on record?
Answer: The growth was 103% (inactive).

Question: Which growth does the source give for `O=C1C=CC2(NN=C(c3ccccc3)N2c2ccc(Cl)cc2)c2cccc(O)c21` (centres undefined) here?
Answer: The growth was 47.6% (inactive).

Question: Which growth does the source give for `CC[C@H](Nc1nc(N)nc(C)c1C#N)c1nc2cccc(NCc3ccc(C(=O)NO)cc3)c2c(=O)n1-c1ccccc1` here?
Answer: Its growth is 3.26% (active).

Question: `Cc1ccc(-c2nc3nc(-c4ccc(F)cc4)nc(N4CCNCC4)c3o2)cc1` was tested. Which growth did it give?
Answer: Its growth is 54.3% (inactive).

Question: For `CC(C)(C)CC(C)(C)NC(=O)Nc1ncccc1OCc1ccccc1`, which growth is on record?
Answer: The growth was 96% (inactive).

Question: How did the growth turn out when `NC(=O)[C@@H]1CC2CCC1C2` (some centres undefined) was run?
Answer: The growth was 99.4% (inactive).

Question: With `Cc1ccnc(NC(c2ccccc2)c2ccc3cccnc3c2O)c1` (centres undefined) as the molecule, how does the growth read?
Answer: Its growth is 24.9% (inactive).

Question: With `COc1ccc(Cn2cc3c(c2-c2cc(OC)c(OC)c(OC)c2)CCc2cnoc2-3)cc1N` as the molecule, how does the growth read?
Answer: Its growth is -10.1% (active).

Question: With `O=C1C(=O)c2c(nc3ncccn23)-c2ccccc21` as the molecule, how does the growth read?
Answer: Its growth is -64.9% (active).

Question: How did the growth turn out when `Cc1nc2ccc(Cl)cn2c1-c1nnc(SCc2ccc([N+](=O)[O-])cc2)o1` was run?
Answer: Its growth is 48.9% (inactive).

Question: `CC(=S)Nc1ccccc1` was tested. Which growth did it give?
Answer: Its growth is 103% (inactive).

Question: With `C#CC[C@@H]1C[C@]2(C)[C@H]3CC[C@@H]4[C@H]5[C@H](C(=C)C)CC[C@]5(C(=O)O)CC[C@@]4(C)[C@]3(C)CC[C@H]2C(C)(C)[C@H]1O` as the molecule, how does the growth read?
Answer: Its growth is -2.92% (active).

Question: `CCN=Cc1c(O)c(O)c(C(C)C)c2cc(C)c(-c3c(C)cc4c(C(C)C)c(O)c(O)c(C=NCC)c4c3O)c(O)c12` was tested. Which growth did it give?
Answer: The growth was 55.7% (inactive).

Question: `O=C(NS(=O)(=O)c1ccc2ccccc2c1)n1cc(-c2ccncc2)c(-c2ccc(Cl)c(O)c2)n1` was tested. Which growth did it give?
Answer: The growth was 78.3% (inactive).

Question: With `CCCCN(CCCC)CCCn1c(-c2ccccc2)ccc1-c1ccccc1` as the molecule, how does the growth read?
Answer: Its growth is 43% (inactive).

Question: How did the growth turn out when `CN(C)CCCn1c2c(c3ccc(-c4ccn[nH]4)cc3c1=O)C(=O)c1ccccc1-2` was run?
Answer: Its growth is 35% (inactive).

Question: With `O=S(=O)(c1ccc(N/N=C\c2ccccc2)cc1)c1ccc(N/N=C/c2ccccc2)cc1` as the molecule, how does the growth read?
Answer: Its growth is 61% (inactive).

Question: How did the growth turn out when `COC(=O)c1c(C)nc(Nc2nc3ccccc3s2)nc1-c1ccc(Cl)cc1Cl` was run?
Answer: Its growth is 104% (inactive).

Question: `O=[N+]([O-])c1ccc(-c2nc(-c3ccccc3)c(-c3ccccc3)n2-c2ccccc2)cc1` was tested. Which growth did it give?
Answer: Its growth is 2.29% (active).
